Screening data deposited in PubChem by National Center for Advancing Translational Sciences (NCATS).
The list is not random: actives were taken first. Their share in the collection is about 6.9%.
L3MBTL1 block: inhibitors of human L3MBTL1; Q9Y468; AlphaScreen L3MBTL1–H3K9me1 peptide binding; Potency, µM (top dose mostly 57.1 µM), without a hit: at the highest dose activity, negative = inhibition, most hits filed as inhibitors; hit rate 0.66% among 230,000; AID 485360; note: % is set by controls: 0 for no effect and ±100 for the full control effect; nearly all actives have a fitted effect of over 60% in size
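AlphaScreen assay: L3MBTL1 (50 nM final) was preincubated 30 min at room temperature with biotinylated H3(1-15)K9me1 peptide (75 nM final), then 30 min with library compounds; streptavidin donor and nickel chelate acceptor beads (10 ug/mL final) added, 30 min dark.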
JMJD2A Tudor inh: blocks the human JMJD2A Tudor domain | Potency, µM (doses to about 114 µM), inactives show at the top dose activity change, negative = inhibition, hits mostly inhibitors | hit rate 4.4% among 390,000 | AlphaScreen JMJD2A-Tudor / H3K4me3 peptide binding | AID 504339 | O75164; note: % is set by controls: 0 for no effect and ±100 for the full control effect; nearly all actives have a fitted effect of over 50% in size
PLK1 PBD inh: inhibitors of human PLK1 polo-box domain binding. hit rate 2.8% among 360,000. Plk1 PBD binding of FITC phosphopeptide, fluorescence polarization. AID 720504. Potency, µM, inactives show max response, negative = inhibition, most hits filed as inhibitors; note: series mostly up to about 57 µM; % is set by controls: 0 for no effect and ±100 for the full control effect; nearly all actives have a fitted effect of over 65% in size
VDR inh: inhibitors of human vitamin D receptor | P11473 | VDR-SRC2-3 peptide fluorescence polarization, 2 h | Potency, µM, for inactives: max response, negative = inhibition, most hits filed as inhibitors | hit rate 0.93% among 400,000 | AID 504847; note: % is set by controls: 0 for no effect and ±100 for the full control effect
Target sequence (P11473 whole entry, looked up): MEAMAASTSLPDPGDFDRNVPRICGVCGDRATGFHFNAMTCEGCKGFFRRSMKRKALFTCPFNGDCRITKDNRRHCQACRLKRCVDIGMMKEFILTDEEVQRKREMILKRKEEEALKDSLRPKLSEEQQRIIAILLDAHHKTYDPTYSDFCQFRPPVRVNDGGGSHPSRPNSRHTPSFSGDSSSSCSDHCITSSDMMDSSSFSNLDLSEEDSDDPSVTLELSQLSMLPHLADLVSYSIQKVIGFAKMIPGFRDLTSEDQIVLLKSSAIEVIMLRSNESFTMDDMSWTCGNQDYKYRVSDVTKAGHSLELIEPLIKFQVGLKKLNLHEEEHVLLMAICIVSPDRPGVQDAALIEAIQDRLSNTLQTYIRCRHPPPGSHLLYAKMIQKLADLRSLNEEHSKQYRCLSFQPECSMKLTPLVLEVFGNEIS
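Inhibition of the VDR/SRC2-3 peptide interaction is quantified by fluorescence polarization. Compounds (23 nl, pintool) incubate with the reagents for 2 hours at ambient room temperature.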
BAZ2B inh: blocks human BAZ2B | AlphaScreen BAZ2B-H3K14Ac peptide displacement | Potency, µM (titrated, usually from 114 µM), for the others: at the highest dose activity change, negative = inhibition, most hits filed as inhibitors | hit rate 4.4% among 360,000; note: % is set by controls: 0 for no effect and ±100 for the full control effect; nearly all actives have a fitted effect of over 60% in size
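Protein-peptide AlphaScreen: BAZ2B 50 nM, b-H3K14Ac 50 nM, 1x PBS pH 7.4 + 0.01% Tween-20. Preincubation 30 min RT; cpd 30 min RT (top 110 uM); beads 20 min RT, light-protected.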
HP1b chromo inh: blocks HP1-beta chromodomain binding to methylated histone tails. P83916. AlphaScreen HP1-beta / biotin-H3K9me3 peptide binding. Potency, µM (titrated, usually from 114 µM), without a hit: top-dose activity change, negative = inhibition, actives largely listed as inhibitors. hit rate 0.56% among 390,000; note: nearly all actives have a fitted effect of over 70% in size
Target sequence (P83916 whole entry, looked up): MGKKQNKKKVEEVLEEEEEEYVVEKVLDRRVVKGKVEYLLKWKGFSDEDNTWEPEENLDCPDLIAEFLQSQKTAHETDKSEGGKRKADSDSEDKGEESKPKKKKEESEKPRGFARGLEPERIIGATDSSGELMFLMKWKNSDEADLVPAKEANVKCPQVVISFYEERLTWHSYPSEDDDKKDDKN
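Compound inhibition of the preformed complex between 50 nM HP1-beta and 50 nM biotinylated H3K9me3 peptide was read by AlphaScreen. Buffer was PBS pH 7.4 with 0.01% Tween-20. Incubations ran 30 min at room temperature, with 10 ug/mL donor/acceptor beads.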
An asterisk follows results filed as active; u = inconclusive; x = not tested or not shown; [ ] = remark or other dose. Calls come from the whole dose curve; as a rule, active = well fitted curve in the direction sought with a large enough effect; inconclusive = small, poorly fitted or top-dose-only effect, or another doubt; inactive = no such curve, though single readings can be large; an effect the other way counts as inactive or inconclusive. Potency is the fitted concentration of half-maximal effect.

SMILES	L3MBTL1 block	JMJD2A Tudor inh	PLK1 PBD inh	VDR inh	BAZ2B inh	HP1b chromo inh
COc1ccc2nc3sc(C(=O)N4CCN(c5ccc(F)cc5)CC4)cc3cc2c1	x	3%	x	-21%	-2%	23%
Cc1ccc2c(c1)C(c1ccc(F)cc1)N(C(=O)c1ccc(S(=O)(=O)N3CCCCC3)cc1)CC(=O)N2 (stereo not drawn)	x	-26%	x	15%	0%	24%
O=C(Cn1nnc(-c2ccc(Cl)cc2)n1)NCc1ccco1	-5%[11.4 µM]	-32%	-6%	-1%	50µM*	22%
COc1ccc(NC(=S)N2CCN(S(=O)(=O)c3ccc(C)cc3)CC2)cc1	x	-28%	-18%	-8%	u	19%
C=CCn1c(C(CCC(C)C)CC(C)(C)O)n[nH]c1=S (stereo not drawn)	0%	7.1µM*	-3%	12%	10%	-8%
Cc1ccc(-c2cc(C(F)(F)F)n3nc(C(=O)Nc4ccon4)cc3n2)cc1C	x	-12%	-13%	89µM*	u	8%
CC(C)(C)c1cc(CCC(=O)N2CCC2)cc(C(C)(C)C)c1O	x	-6%	1%	4%	89µM*	31%
COc1ccccc1C(=O)NCC(=O)OCC(=O)Nc1ccc2[nH]c(=O)[nH]c2c1	u	-18%	-3%	-13%	-27%	42%
CC1/C(=N/O)CC(c2ccco2)NC1c1ccco1 (stereo not drawn)	-3%	-10%	-2%	7%	-1%	12%
CC1=CC(=C(C#N)c2nc3ccccc3s2)C=C(C)N1c1ccc(F)cc1	7%	8%	21µM*	1%	4%	73%
Cc1ccc(NNC(N)=S)cc1Cl	x	u	-22%	79µM*	-39%	-14%
O=C(Nc1ccccc1Br)c1c(F)cccc1Cl	5%	-11%	-5%	-11%	x	23%
O=C(Nc1nc(-c2ccccn2)cs1)c1cccc(S(=O)(=O)N2CCOCC2)c1	u	50µM*	19µM*	u	28µM*	0%
COc1ccc(-c2nc(CNC(=O)NC3CCCCC3)c(C)o2)c(OC)c1	x	4%	x	5%	-17%	30%
CC(C)CNC(=O)COC(=O)c1c2c(nc3ccccc13)CCC2	x	-30%	-15%	12%	56µM*	3%
Cc1ccccc1NC(=O)c1cccnc1	3%	4%	7%	-7%	13%	26%
CCC(c1nnnn1CCOC)N1CCN(C(=O)c2ccco2)CC1 (stereo not drawn)	10%	u	-11%	6%	50µM*	19%
Cc1ccc(C(=O)C2=C(O)C(=O)N(Cc3cccnc3)C2c2ccc(N(C)C)cc2)o1 (stereo not drawn)	x	-30%	0%	10%	-33%	7%
CCOc1ccc(NCCC(O)c2ccc(F)cc2)cc1 (stereo not drawn)	x	u	-5%	1%	50µM*	u
CCCCCCCC/C=C\CCCCCCCC(=O)NCCc1ccc(O)c(O)c1	-9%	35µM*	24µM*	u	-8%	-12%
C/C=C\C(=O)Nc1cccc(C2=NOC3(C2)C[C@H](C(N)=O)N(C(=O)/C=C/CC)C3)c1 (stereo partly drawn)	x	-17%	7%	7%	4%	18%
Cc1nc(N=Nc2cc([N+](=O)[O-])ccc2Cl)c(COP(=O)(O)O)c(C=O)c1O	x	x	x	45µM*	x	x
Cc1sc(NC(=O)C2CCCO2)c(C(N)=O)c1C (stereo not drawn)	-21%	u	17µM*	u	-4%	u
O=S(=O)(c1ccc(Cl)cc1)c1nc(-c2cccs2)oc1SCc1ccc(F)cc1	x	-1%	x	11%	-1%	30%
COc1cccc(NC(=S)N2CCN(c3ccccn3)CC2)c1	2%	89µM*	27µM*	u	-10%	8%
SMILES	L3MBTL1 block	JMJD2A Tudor inh	PLK1 PBD inh	VDR inh	BAZ2B inh	HP1b chromo inh
COc1cc(CC(=O)NCc2ccccn2)cc(OC)c1OC	x	-9%	-2%	-12%	3%	32%
COc1ccc(CNC(=O)c2ccc(SC)cc2OC)cc1	3%	5%	-9%	7%	-5%	35%
Cc1cc(/C=C2/C(=N)N3C(=NC2=O)SN=C3S(C)(=O)=O)c(C)n1-c1ccc(F)cc1	x	-24%	u	-3%	x	16%
Nc1ccccc1OC1=NS(=O)(=O)c2ccccc21	x	-10%	x	x	x	x
Cc1ccn2c(c1)nc(=O)c1cc(S(=O)(=O)N3CCC(C)CC3)c(Cl)cc12	x	-15%	x	8%	-14%	40%
Clc1ccc(C2Nc3cccc4cccc(c34)N2)cc1	-25%	u	u	-8%	u	-19%
N#Cc1ccc(NC(=O)Cn2c3[n+](c4ccc(C(F)(F)F)cc42)CCCCC3)cc1	-3%[11.4 µM]	14µM*	24µM*	-10%	-13%	-8%
Cn1c(=O)n(C)c2cc([N+](=O)[O-])c(N3CCN(C(=O)c4ccccc4)CC3)cc21	-3%	-20%	-2%	9%	-38%	19%
Cc1cc(Cl)c(OCCCn2cncn2)c(Br)c1	-10%	-10%	-10%	0%	0%	60%
Cc1cc(O)c(C(C)C)cc1N=Cc1ccc(N(C)C)cc1	x	50µM*	-18%	45µM*	x	45µM*
CC(=O)c1c(C)n(C)c2ccc(OC(=O)c3ccco3)cc12	-1%[11.4 µM]	-13%	-8%	-3%	7%	10%
CCOc1cc(/C=C2/C(=O)NN(c3cccc(Cl)c3)C2=O)ccc1O	-8%	u	u	u	35µM*	-18%
O=S(=O)(O)Sc1ccccc1	x	x	6µM*	x	x	x
C#CCOCCOCCOCCNc1nc(N2CCN(C(=O)C(CCC(=O)O)n3cc(C(N)CC(C)C)nn3)CC2)nc(N2CCN(C(=O)C(Cc3cc4ccccc4[nH]3)n3cc(C(N)Cc4ccc(O)cc4)nn3)CC2)n1 (stereo not drawn)	-29%	56µM*	-6%	-21%	45µM*	9%
N#CCCN(C(=O)CSc1ccc2c(c1)OCCO2)c1ccccc1	x	9%	19µM*	-23%	7%	47%
COc1ccc(CNC(=O)[C@H](C)NC(=O)C2CC(=O)N(c3ccc4c(c3)OCO4)C2)cc1 (stereo partly drawn)	x	-7%	-4%	5%	-19%	29%
S=c1c2c(nc3nc[nH]n13)CCC2	5%	6.3µM*	-20%	-24%	45µM*	26%
CNc1nc(-c2c[nH]c3ccccc23)cs1	x	18µM*	u	u	35µM*	u
Cc1ccc(S(=O)(=O)Nc2ccc(-c3ccc(N4CCCCCC4)nn3)cc2)c(C)c1	x	-25%	x	3%	-12%	1%[57 µM]
Cc1ccc(CCNC(=O)C2COc3ccccc3C2)cc1 (stereo not drawn)	x	-14%	x	6%	0%	12%[57 µM]
COc1cc(CNc2ccc(O)cc2)cc(Br)c1OCc1ccccc1F	u	u	-2%	35µM*	u	u
COc1cc(C)c(CNc2ccc(OC)c(OC)c2)cc1C	-9%	x	x	x	45µM*	x
COc1ccc(C(=O)CC(=O)C(=O)Nc2cccc(F)c2)cc1	x	-26%	-6%	3%	4%	17%
